According to PubChem BioAssay:
Active and inactive are the calls of the source. Unless noted, no rule for the calls is given here.

How the values were obtained:
[1] = compounds binding Alexa647 anti-His antibody – biochemical, small-molecule microarray, 635 nm fluorescence, artefact control for SMM control protein annotation, primary screen (AID 1128); conditions: higher = more signal;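 also: score merges feature fluorescence with signal-to-noise for each printed compound spot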
[2] = tested on: Human papillomavirus type 1a E7 protein (residues 1-88); experiment: HPV1a E7 small-molecule binders, primary screen, biochemical, small-molecule microarray, residues 1-88, 635 nm (AID 1129); conditions: small-molecule microarray binding, fluorescence 635 nm; higher = more signal
[3] = biological target: Focal adhesion kinase 1 (Homo sapiens) (UniProt Q05397); experiment: PTK2 protein binding on printed compound slides – biochemical, small-molecule microarray, 635/667 nm fluorescence, BSA, DTT, primary screen (AID 1130); conditions: 635 nm fluorescence, higher = more signal;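 also: composite of spot emission at 667 nm and signal to noise over triplicate slides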
Sequence of Focal adhesion kinase 1 (Homo sapiens) (Q05397 whole entry, looked up): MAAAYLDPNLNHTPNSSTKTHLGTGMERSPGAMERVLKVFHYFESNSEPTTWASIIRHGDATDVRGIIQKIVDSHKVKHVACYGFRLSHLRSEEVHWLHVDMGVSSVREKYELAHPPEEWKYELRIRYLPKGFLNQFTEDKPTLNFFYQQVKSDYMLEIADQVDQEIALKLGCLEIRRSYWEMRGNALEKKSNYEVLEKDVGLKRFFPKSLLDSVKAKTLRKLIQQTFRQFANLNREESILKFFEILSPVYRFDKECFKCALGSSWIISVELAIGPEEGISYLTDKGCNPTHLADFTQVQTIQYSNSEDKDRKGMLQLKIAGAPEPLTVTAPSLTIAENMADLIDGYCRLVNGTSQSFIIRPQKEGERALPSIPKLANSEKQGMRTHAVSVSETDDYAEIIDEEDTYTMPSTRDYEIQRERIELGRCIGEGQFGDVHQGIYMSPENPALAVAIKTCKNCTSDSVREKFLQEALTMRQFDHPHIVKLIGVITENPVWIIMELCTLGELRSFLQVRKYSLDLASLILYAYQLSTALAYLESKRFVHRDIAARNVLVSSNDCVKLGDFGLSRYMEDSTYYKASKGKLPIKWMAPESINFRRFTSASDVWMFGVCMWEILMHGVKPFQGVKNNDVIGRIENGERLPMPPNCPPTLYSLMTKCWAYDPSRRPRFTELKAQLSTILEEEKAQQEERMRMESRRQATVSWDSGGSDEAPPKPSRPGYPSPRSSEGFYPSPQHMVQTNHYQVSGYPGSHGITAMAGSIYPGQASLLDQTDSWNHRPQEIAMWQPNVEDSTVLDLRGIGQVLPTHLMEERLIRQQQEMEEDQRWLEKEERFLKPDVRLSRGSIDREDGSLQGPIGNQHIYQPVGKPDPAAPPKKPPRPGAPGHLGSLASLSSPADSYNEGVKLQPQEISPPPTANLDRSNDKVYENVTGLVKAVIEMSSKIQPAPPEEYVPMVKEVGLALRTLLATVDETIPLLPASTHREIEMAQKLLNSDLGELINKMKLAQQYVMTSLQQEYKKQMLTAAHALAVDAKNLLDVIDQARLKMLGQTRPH

[4] = tested on: Fibrinogen (Alexa647-labelled); experiment: Alexa647-fibrinogen binding to printed small molecules – biochemical, small-molecule microarray, 635/667 nm fluorescence, artefact control for SMM control-protein annotation, profiling panel (AID 1131); conditions: fibrinogen-A647 binding fluorescence, higher = more signal;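 also: z-score merges 667 nm fluorescence with per-spot signal-to-noise over triplicate slides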
[5] = biological target: Follistatin (Homo sapiens) (UniProt P19883); experiment: FST protein binding to printed compounds – biochemical, small-molecule microarray, 635/667 nm fluorescence, primary screen (AID 1132); conditions: 635 nm fluorescence, higher = more signal
Sequence of Follistatin (Homo sapiens) (P19883 whole entry, looked up): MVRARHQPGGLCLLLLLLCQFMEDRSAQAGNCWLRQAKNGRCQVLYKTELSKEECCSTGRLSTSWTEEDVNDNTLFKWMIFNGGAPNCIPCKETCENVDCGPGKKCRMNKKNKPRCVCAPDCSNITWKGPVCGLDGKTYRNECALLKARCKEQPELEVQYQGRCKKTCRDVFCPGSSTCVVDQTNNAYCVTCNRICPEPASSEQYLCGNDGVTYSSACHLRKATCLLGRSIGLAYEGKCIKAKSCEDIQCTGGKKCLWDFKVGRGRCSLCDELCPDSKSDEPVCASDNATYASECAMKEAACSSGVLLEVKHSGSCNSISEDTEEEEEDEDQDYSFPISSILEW

[6] = biological target: Fibroblast growth factor 2 (Homo sapiens) (UniProt P09038); experiment: basic fibroblast growth factor binding to printed compounds – biochemical, small-molecule microarray, 635/667 nm fluorescence, primary screen (AID 1133); conditions: FGF2, fluorescence 635/667, higher = more signal
Sequence of Fibroblast growth factor 2 (Homo sapiens) (P09038 whole entry, looked up): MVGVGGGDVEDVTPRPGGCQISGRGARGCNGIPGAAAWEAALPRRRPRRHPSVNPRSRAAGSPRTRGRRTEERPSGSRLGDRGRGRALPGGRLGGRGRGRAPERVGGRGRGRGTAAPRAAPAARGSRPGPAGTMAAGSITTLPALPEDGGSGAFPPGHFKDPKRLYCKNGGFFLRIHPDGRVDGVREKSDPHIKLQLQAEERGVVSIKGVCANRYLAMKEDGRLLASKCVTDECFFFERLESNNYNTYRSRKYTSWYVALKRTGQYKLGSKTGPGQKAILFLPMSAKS

[7] = JC-1 mitochondrial potential readout, lung cancer cells – cell-based, A549, JC-1 fluorescence, basal, 24 h, 100 nL, profiling panel (AID 1138); conditions: higher = more signal;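 also: A549 lung adenocarcinoma cells under basal conditions with no added stimulus; test concentration not given here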
Lefty1 = Lefty1 protein binding to printed compounds – biochemical, small-molecule microarray, 635/667 nm fluorescence, primary screen (AID 1139); conditions: fluorescence 635/667, higher = more signal
[8] = tested on: wheat germ agglutinin (Triticum aestivum), Alexa647-labelled; experiment: Alexa647-WGA lectin binding to printed small molecules – biochemical, small-molecule microarray, 635/667 nm fluorescence, artefact control for SMM control-protein annotation, profiling panel (AID 1140); conditions: WGA-A647 binding, 635 nm fluorescence, higher = more signal;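 also: score merges 667 nm feature emission with signal to noise over triplicate slides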
[9] = biological target: Luciferin 4-monooxygenase (Photinus pyralis) (UniProt P08659); experiment: inhibition of purified Photinus pyralis luciferase – biochemical, luminescence, purified enzyme, 2006 set, primary screen (AID 1141); conditions: purified firefly luciferase, SteadyGlo luminescence, 30 min; higher = more signal, called active from +8 up or from −8 down;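 also: cell-free assay with purified firefly luciferase at 100 ng per well in PBS; test concentration not given here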
Sequence of Luciferin 4-monooxygenase (Photinus pyralis) (P08659 whole entry, looked up): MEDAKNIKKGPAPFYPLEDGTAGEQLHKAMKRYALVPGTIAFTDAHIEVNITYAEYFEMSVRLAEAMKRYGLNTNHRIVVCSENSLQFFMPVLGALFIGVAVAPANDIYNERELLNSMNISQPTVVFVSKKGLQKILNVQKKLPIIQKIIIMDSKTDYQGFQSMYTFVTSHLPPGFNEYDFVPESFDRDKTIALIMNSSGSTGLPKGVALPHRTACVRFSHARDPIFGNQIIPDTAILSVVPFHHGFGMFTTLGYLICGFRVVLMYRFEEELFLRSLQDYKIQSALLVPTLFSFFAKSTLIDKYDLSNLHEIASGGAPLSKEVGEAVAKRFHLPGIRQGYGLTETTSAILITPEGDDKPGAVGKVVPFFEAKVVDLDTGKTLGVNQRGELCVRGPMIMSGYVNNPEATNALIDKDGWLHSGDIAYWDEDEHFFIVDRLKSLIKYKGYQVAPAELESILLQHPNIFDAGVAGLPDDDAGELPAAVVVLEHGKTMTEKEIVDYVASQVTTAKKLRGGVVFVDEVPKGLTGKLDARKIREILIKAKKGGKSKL

[10] = tested on: Wnt5a (protein binding on small-molecule microarray); experiment: small molecules binding Wnt5a protein – biophysical, small-molecule microarray, 635/667 nm fluorescence, primary screen (AID 1142); conditions: 635 nm fluorescence, higher = more signal;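 also: fluorescence read at 667 nm with signal to noise per printed feature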
[11] = ATP-based viability of Huh7 replicon cells – cell-based, CellTiter-Glo luminescence, basal, 48 h, cytotoxicity control for HCV replication inhibitor project, primary screen (AID 1143); conditions: higher = more signal, called active from +8 up or from −8 down;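 also: Huh7 hepatoma cells carrying a hepatitis C replication reporter with no stimulus; test concentration not given here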
[12] = Pseudomonas biofilm growth suppression – PAO1 strain, BacTiter-Glo luminescence, LB-PBS, primary screen (AID 1144); conditions: P. aeruginosa PAO1 biofilm, 12 h, higher = more signal
[13] = basal CRE-LacZ reporter activity in PC12 – cell-based, unstimulated, primary screen (AID 1145); conditions: no forskolin, luminescence, 4.5 h, higher = more signal, called active from +8 up or from −8 down
[14] = forskolin-driven CRE-LacZ activity in PC12 – cell-based, CRE-LacZ reporter, forskolin-stimulated, primary screen (AID 1146); conditions: luminescence, 4.5 h, higher = more signal, called active from +8 up or from −8 down;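 also: PC12 cells with 6xCRE LacZ reporter stimulated by forskolin 10 µM; beta-galactosidase reporter signal reflecting CREB driven transcription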
[15] = biological target: Streptavidin (Streptomyces avidinii) (UniProt P22629); experiment: compounds binding control protein streptavidin – biophysical, small-molecule microarray, 635/667 nm fluorescence, artefact control for SMM compound annotation, primary screen (AID 1147); conditions: higher = more signal;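 also: signal reflects streptavidin binding to arrayed compounds as a control protein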
Sequence of Streptavidin (Streptomyces avidinii) (P22629 whole entry, looked up): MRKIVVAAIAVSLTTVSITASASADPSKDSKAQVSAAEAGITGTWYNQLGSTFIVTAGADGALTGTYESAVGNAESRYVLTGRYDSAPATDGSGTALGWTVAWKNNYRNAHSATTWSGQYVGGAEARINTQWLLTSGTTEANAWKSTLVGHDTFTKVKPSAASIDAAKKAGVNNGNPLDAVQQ

[16] = probe aInhba binding on compound microarray – biochemical, small-molecule microarray, 635/667 nm fluorescence, primary screen (AID 1148); conditions: higher = more signal;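 also: score merges 667nm spot fluorescence with signal-to-noise for antibody binding to printed compounds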
Torsin-1A (Homo sapiens) [17] = biological target: Torsin-1A (Homo sapiens) (UniProt O14656); experiment: TOR1A wild-type binding on microarray – cell lysate, small-molecule microarray, lysate, 635/667 nm, primary screen (AID 1149); conditions: COS7 hTOR1A-WT lysate, 635 nm fluorescence, higher = more signal
Sequence of Torsin-1A (Homo sapiens) (O14656 whole entry, looked up): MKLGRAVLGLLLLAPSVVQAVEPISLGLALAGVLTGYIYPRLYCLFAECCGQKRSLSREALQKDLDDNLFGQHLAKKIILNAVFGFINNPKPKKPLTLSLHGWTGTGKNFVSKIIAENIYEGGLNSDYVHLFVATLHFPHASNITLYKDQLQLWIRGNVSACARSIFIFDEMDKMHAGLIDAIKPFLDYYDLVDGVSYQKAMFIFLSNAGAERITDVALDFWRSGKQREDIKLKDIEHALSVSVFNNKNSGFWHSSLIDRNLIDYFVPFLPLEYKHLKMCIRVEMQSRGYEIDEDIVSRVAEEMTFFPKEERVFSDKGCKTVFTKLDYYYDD

Torsin-1A (Homo sapiens) [18] = biological target: Torsin-1A (Homo sapiens) (UniProt O14656); experiment: torsin A mutant lysate binding on microarrays – cell lysate, small-molecule microarray, COS7 lysate, 635/667 nm fluorescence, primary screen (AID 1150); conditions: COS7 hTOR1A mutant lysate, 635 nm fluorescence, higher = more signal;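 also: score pools 667 nm emission and signal to noise measuring lysate protein binding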
[19] = tested on: Sonic hedgehog protein (Shh); experiment: Sonic hedgehog microarray binding compounds – biochemical, small-molecule microarray, 635/667 nm fluorescence, primary screen (AID 1151); conditions: 635 nm fluorescence, higher = more signal;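 also: Shh protein binding to compounds spotted on small-molecule microarray slides; score combines spot fluorescence intensity with signal-to-noise across triplicate slides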

CCOC(=O)[C@H](Cc1ccccc1)NC(=O)CCC1CC(OC(=O)NCc2ccc3c(c2)OCO3)CC2(CCCC(COC(=O)NCC(c3ccccc3)c3ccccc3)O2)O1 (stereo not given in full)
composite z-score [1]: 0.98
composite z-score [2]: 1.2
composite z-score [3]: 0.231
composite z-score [4]: 0.0058
composite z-score [5]: 0.83
composite z-score [6]: 0.555
z-score [7]: 0.803
composite z-score (Lefty1): 0.579
composite z-score [8]: 0.477
z-score [9]: 0.635 (inactive)
composite z-score [10]: -0.169
z-score [11]: -0.9 (inactive)
z-score [12]: -1.34 (inactive)
z-score [13]: -0.255 (inactive)
z-score [14]: 0.0668 (inactive)
composite z-score [15]: 0.0072
composite z-score [16]: 0.0155
composite z-score (Torsin-1A (Homo sapiens) [17]): 0.545
composite z-score (Torsin-1A (Homo sapiens) [18]): 0.401
composite z-score [19]: 1.48

O=C1[C@H]2[C@H]3[C@H](O)[C@H](O)CC(=NO[C@@H]4O[C@H](CO)[C@@H](O)[C@H](O)[C@H]4O)[C@@H]3CC[C@H]2C(=O)N1Cc1ccc2c(c1)OCO2
composite z-score [1]: 0.715
composite z-score [2]: 0.782
composite z-score [3]: 0.293
composite z-score [4]: 0.78
composite z-score [5]: 0.449
composite z-score [6]: 0.289
z-score [7]: -0.789
composite z-score (Lefty1): 0.716
composite z-score [8]: 0.63
z-score [9]: 0.949 (inactive)
composite z-score [10]: 0.163
z-score [11]: 0.548 (inactive)
z-score [12]: 0.572 (inactive)
z-score [13]: 0.245 (inactive)
z-score [14]: 0.366 (inactive)
composite z-score [15]: 0.335
composite z-score [16]: -0.0506
composite z-score (Torsin-1A (Homo sapiens) [17]): 0.35
composite z-score (Torsin-1A (Homo sapiens) [18]): 0.254
composite z-score [19]: 0.666

CC(CCC(=O)OC[C@H]1O[C@H](C#Cc2ccccc2)C=C[C@@H]1Oc1ccc(C)cc1)=NOC[C@@H](O)[C@H]1O[C@@H]2OC(C)(C)O[C@@H]2[C@H]1O
composite z-score [1]: 0.418
composite z-score [2]: -0.106
composite z-score [3]: 0.0116
composite z-score [4]: -0.38
composite z-score [5]: -0.382
composite z-score [6]: -0.448
z-score [7]: 0.343
composite z-score (Lefty1): 0.131
composite z-score [8]: -0.604
z-score [9]: 0.29 (inactive)
composite z-score [10]: -0.598
z-score [11]: -0.416 (inactive)
z-score [12]: -0.025 (inactive)
z-score [13]: 0.099 (inactive)
z-score [14]: 0.0046 (inactive)
composite z-score [15]: -0.564
composite z-score [16]: -0.178
composite z-score (Torsin-1A (Homo sapiens) [17]): -0.526
composite z-score (Torsin-1A (Homo sapiens) [18]): -0.617
composite z-score [19]: -0.108

CCN1C(=O)[C@H]2[C@H]3[C@H](O)[C@H](O)CC(=NOCc4ccccc4)[C@H]3CC[C@H]2C1=O
composite z-score [1]: -0.364
composite z-score [2]: 0.359
composite z-score [3]: 0.155
composite z-score [4]: 0.443
composite z-score [5]: 0.213
composite z-score [6]: 0.22
z-score [7]: -0.442
composite z-score (Lefty1): 0.228
composite z-score [8]: -0.077
z-score [9]: 0.243 (inactive)
composite z-score [10]: -0.0887
z-score [11]: 0.856 (inactive)
z-score [12]: -0.784 (inactive)
z-score [13]: 0.25 (inactive)
z-score [14]: -0.332 (inactive)
composite z-score [15]: 0.201
composite z-score [16]: -0.189
composite z-score (Torsin-1A (Homo sapiens) [17]): 0.171
composite z-score (Torsin-1A (Homo sapiens) [18]): 0.46
composite z-score [19]: 0.109

O=C1[C@H]2[C@H]3[C@H](O)[C@H](O)CC(=NOCc4ccccc4)[C@@H]3CC[C@H]2C(=O)N1C1CCCCC1
composite z-score [1]: 0.157
composite z-score [2]: -0.0419
composite z-score [3]: 0.179
composite z-score [4]: -0.303
composite z-score [5]: 0.207
composite z-score [6]: -0.45
z-score [7]: -0.134
composite z-score (Lefty1): 0.348
composite z-score [8]: -0.0558
z-score [9]: 0.0264 (inactive)
composite z-score [10]: 0.0062
z-score [11]: -0.48 (inactive)
z-score [12]: 0.774 (inactive)
z-score [13]: 0.519 (inactive)
z-score [14]: 0.182 (inactive)
composite z-score [15]: -0.0498
composite z-score [16]: -0.533
composite z-score (Torsin-1A (Homo sapiens) [17]): -0.0289
composite z-score (Torsin-1A (Homo sapiens) [18]): -0.47
composite z-score [19]: -0.317

C=CCC(OC(C)=O)[C@@H]1[C@@H](N(Cc2cc3ccccc3o2)C(=O)Cc2ccc(F)cc2)c2cc(OCCCO)ccc2N1C(=O)Cc1ccc(OC)cc1 (stereo not given in full)
composite z-score [1]: -0.419
composite z-score [2]: -1.14
composite z-score [3]: -0.0602
composite z-score [4]: 0.0188
composite z-score [5]: 0.354
composite z-score [6]: -0.271
z-score [7]: 0.919
composite z-score (Lefty1): 0.158
composite z-score [8]: 0.0264
z-score [9]: -0.188 (inactive)
composite z-score [10]: -0.368
z-score [11]: -0.276 (inactive)
z-score [12]: 0.00133 (inactive)
z-score [13]: 1.27 (inactive)
z-score [14]: 0.515 (inactive)
composite z-score [15]: 0.0444
composite z-score [16]: -0.045
composite z-score (Torsin-1A (Homo sapiens) [17]): -0.499
composite z-score (Torsin-1A (Homo sapiens) [18]): -0.522
composite z-score [19]: 0.603

C[C@@H](c1ccccc1)N1C(=O)[C@H]2[C@H]3[C@H](O)[C@H](O)CC(=NOC[C@@H](O)COCc4ccco4)[C@@H]3CC[C@H]2C1=O
composite z-score [1]: -0.623
composite z-score [2]: -0.604
composite z-score [3]: 0.126
composite z-score [4]: 0.448
composite z-score [5]: -0.761
composite z-score [6]: -0.728
z-score [7]: -0.62
composite z-score (Lefty1): -0.809
composite z-score [8]: 0.112
z-score [9]: 0.558 (inactive)
composite z-score [10]: -0.253
z-score [11]: 0.333 (inactive)
z-score [12]: -0.0196 (inactive)
z-score [13]: -0.292 (inactive)
z-score [14]: 0.236 (inactive)
composite z-score [15]: -0.485
composite z-score [16]: -0.176
composite z-score (Torsin-1A (Homo sapiens) [17]): -0.304
composite z-score (Torsin-1A (Homo sapiens) [18]): -0.294
composite z-score [19]: -0.494

O=C(NN=C1C[C@@H](O)[C@@H](O)[C@@H]2[C@@H]3C(=O)N(c4cccc(Oc5ccccc5)c4)C(=O)[C@@H]3CC[C@@H]12)OCc1ccccc1
composite z-score [1]: -0.0621
composite z-score [2]: 0.0508
composite z-score [3]: 0.0623
composite z-score [4]: 0.81
composite z-score [5]: -0.0636
composite z-score [6]: -0.0953
z-score [7]: -0.0675
composite z-score (Lefty1): 0.211
composite z-score [8]: 0.764
z-score [9]: 0.663 (inactive)
composite z-score [10]: -0.0255
z-score [11]: -0.033 (inactive)
z-score [12]: -0.0198 (inactive)
z-score [13]: 1.6 (inactive)
z-score [14]: -0.227 (inactive)
composite z-score [15]: 0.504
composite z-score [16]: -0.183
composite z-score (Torsin-1A (Homo sapiens) [17]): 0.212
composite z-score (Torsin-1A (Homo sapiens) [18]): 0.31
composite z-score [19]: -0.376

COCCCNC(=O)[C@]1(Cc2ccccc2)N=C(c2ccc(OCCCO)cc2)O[C@@H]1c1ccccc1
composite z-score [1]: 1.26
composite z-score [2]: 1.23
composite z-score [3]: 1.03
composite z-score [4]: 0.99
composite z-score [5]: 0.355
composite z-score [6]: 0.827
z-score [7]: 0.549
composite z-score (Lefty1): -0.334
composite z-score [8]: 1.09
z-score [9]: -0.515 (inactive)
composite z-score [10]: 0.424
z-score [11]: -2.94 (inactive)
z-score [12]: -0.0581 (inactive)
z-score [13]: 0.423 (inactive)
z-score [14]: -1.36 (inactive)
composite z-score [15]: 0.661
composite z-score [16]: 0.142
composite z-score (Torsin-1A (Homo sapiens) [17]): 0.445
composite z-score (Torsin-1A (Homo sapiens) [18]): 0.992
composite z-score [19]: -0.521
